# Measurements taken from PubChem BioAssay (Tox21).
# Inconclusive results are not listed. Where a call stands in place of a potency, no number is given. Activity calls are given as the source filed them. Calls come from the whole dose curve.
# Assay: qHTS assay for small molecule disruptors of the mitochondrial membrane potential - cell viability (AID 720634); note: nearly all actives have a fitted effect of over 20% in size;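 for activity change, negative = cytotoxicity: human HepG2 liver cancer cells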
# Conditions: HepG2 viability, ATP luminescence (CellTiter-Glo), 1 h; series mostly up to 83.2 µM
# From the text: U.S. Tox21 Program National Center for Advancing Translational Sciences [NCATS] NIH Chemical Genomics Center [NCGC] U.S. Environmental Protection Agency [EPA] National Institutes of Environmental Health Sciences [NIEHS] National Toxicology Program [NTP] U.S. Food and Drug Administration [FDA] Tox21 Assay Overview: Mitochondrial membrane potential (MMP), one of the parameters for mitochondrial function, is generated by mitochondrial electron transport chain that creates an electrochemical gradient by a series of redox reactions. This gradient drives the synthesis of ATP, a crucial molecule for various cellular processes. Measuring MMP in living cells is commonly used to assess the effect of chemicals on mitochondrial function; decreases in MMP can be detected using lipophilic cationic fluorescent dyes. […] The dye accumulates in the mitochondria of healthy cells as aggregates, with red fluorescence. The mitochondrial potential decreases and the dye could not accumulate in the mitochondria and remains in the cytoplasm in monomers, with green fluorescence. In addition to the mitochondrial potential assay, these cells were also used to test the cytotoxicity by determining the cell viability in the culture based on the quantitation of ATP present. The cytotoxicity was measured in the same assay well of MMP assay.
# Tox21 Assay Protocol Summary: 2,000 HepG2 cells in 5 uL/well were dispensed into black, clear-bottom 1536-well plates using a Multidrop Combi (Thermo Scientific) dispenser. The assay plates were incubated for an overnight at 37 C to allow cells to attach to the wells, followed by the transfer of 23 nL compound or DMSO vehicle by a pin tool (Kalypsys). The plates were incubated for 1 hr at 37 C and 5% CO2, followed by the addition of 5 uL of 2X m-MPI dye into each well using Flying Reagent Dispenser (Aurora Discovery) and then CellTiter-Glo reagent was added at 4 uL/well and incubated 30 min at room temperature. Then luminescence intensity was quantified on a ViewLux CCD-based plate reader.
# Potency is the fitted concentration of half-maximal effect.
SMILES,Potency,"activity change, negative = cytotoxicity"
CCCCC1=NC2(CCCC2)C(=O)N1Cc1ccc(-c2ccccc2-c2nn[nH]n2)cc1,inactive,–
CCN(CC)CCOC(=O)C(c1ccccc1)C1CCCCC1 (stereo not given),inactive,–
Cc1[nH]c(C)c(Cl)c(=O)c1Cl,inactive,–
CCO[Si](CCCCl)(OCC)OCC,inactive,–
Cc1cc(N)c2cc(NC(=O)Nc3ccc4nc(C)cc(N)c4c3)ccc2n1,inactive,–
O=C(O)CNCC(=O)O,–,-5.3% [at 8.08 µM] (inactive)
Cc1ccc(N=Nc2c(O)c(C(=O)O)cc3ccccc23)c(S(=O)(=O)O)c1,inactive,–
OCCN1CCN(CCCN2c3ccccc3C=Cc3ccccc32)CC1,inactive,–
CC(C)(CO)[N+](=O)[O-],inactive,–
O=C(O)c1ccc(S(=O)(=O)O)cc1C(=O)O,inactive,–
CC(=O)[O][Al][O]C(C)=O,inactive,–
CN(C)c1ccc(/C=C/c2ccc([N+](=O)[O-])cc2)cc1,–,-8.24% [at 8.08 µM] (inactive)
C=C1[C@H]2CC[C@@H]3[C@H]2C(C)(C)CCC[C@]13C,inactive,–
CCOc1ccc(N=Nc2ccc(/C=C/c3ccc(N=Nc4ccc(OCC)cc4)cc3S(=O)(=O)O)c(S(=O)(=O)O)c2)cc1,inactive,–
C[C@H]1C[C@H]2[C@@H]3CCC4=CC(=O)C=C[C@]4(C)[C@@]3(Cl)[C@@H](O)C[C@]2(C)[C@@]1(O)C(=O)CO,inactive,–
CCCCCCCCCCO[C@@H]1O[C@H](CO)[C@@H](O)[C@H](O)[C@H]1O,inactive,–
Cc1cccc(Nc2ccccc2)c1,inactive,–
CNCCCCOc1ccccc1Cc1ccccc1,inactive,–
CCCOC(C(=O)OC1CCN(C)CC1)(c1ccccc1)c1ccccc1,inactive,–
CN(C)C(=O)NC1(c2ccccc2)CCN(CC[C@@]2(c3ccc(F)c(F)c3)CN(C(=O)c3ccccc3)CCO2)CC1,inactive,–

SMILES,Potency,"activity change, negative = cytotoxicity"
Cc1oc(-c2ccccc2)nc1CCOc1cccc2c1ccn2CCC(=O)O,inactive,–
CCCCCCCCCCCCN1CCCCCC1=O,27.3 µM (active),–
OC(C#CCN1CCCC1)(c1ccccc1)c1ccccc1,inactive,–
CCN(CC)c1ccc2c(-c3ccccc3C(=O)O)c3ccc(=[N+](CC)CC)cc-3oc2c1,inactive,–
C=CC(=O)OCCOCCOC(=O)C=C,inactive,–
CCCCC(CC)COC(=O)COc1ccc(Cl)cc1Cl (stereo not given),inactive,–
CCCCC(CC)COC(=O)CCCCCCCCC(=O)OCC(CC)CCCC (stereo not given),inactive,–
Nc1c(CC(=O)O)cccc1C(=O)c1ccc(Br)cc1,inactive,–
O=C(Nc1ccccc1)c1ccccc1O,27.3 µM (active),–
CC/C=C\CCOC(=O)CC,inactive,–
CCn1cc(C(=O)O)c(=O)c2cnc(N3CCNCC3)nc21,inactive,–
Cc1cccc(C)c1NC(=O)CN(CC(=O)O)CC(=O)O,inactive,–
CN(C)c1ccc(CCO)cc1,inactive,–
CN(C)CCN(Cc1ccc(Cl)cc1)c1ccccn1,inactive,–
OCc1cc(C(O)CNCCCCCCOCCCCc2ccccc2)ccc1O (stereo not given),inactive,–
O=C(CS)Nc1ccccc1,inactive,–
CCNc1cc(O)ccc1C,inactive,–
COc1cc2nc(N3CCN(C(=O)C4COc5ccccc5O4)CC3)nc(N)c2cc1OC (stereo not given),inactive,–
O=P(O)(OCc1ccccc1)OCc1ccccc1,inactive,–
CCCCCCCC#N,inactive,–
